From PubChem BioAssay (Tox21)
Records with an inconclusive call do not appear. Active and inactive are the calls of the source. Unless noted, the call rests on the fitted dose curve; in most records, active means well fitted curve in the direction sought with a large enough effect in the repeat runs; inconclusive means weak or mixed curves; inactive means no such curve, though single readings can be large; an effect the other way counts as inactive or inconclusive.

Assays:
[1] = qHTS assay for small molecule agonists of the p53 signaling pathway (AID 651631; calls by dose curve; further: nearly all actives have a fitted effect of over 15% in size)
In short: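 Agonist mode screen using a stably integrated beta-lactamase gene under p53 response elements in HCT-116 cells. Compound exposure lasts 16 h at 37 °C; fluorescence intensity is measured following 2 h FRET substrate loading.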

[2] = qHTS assay for small molecules that induce genotoxicity in human embryonic kidney cells expressing luciferase-tagged ATAD5 (AID 651632); further: nearly all actives have a fitted effect of over 15% in size
In short: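 HEK293T cells carrying a luciferase reporter tagged to ATAD5 were exposed to compound or DMSO vehicle for 16 hr at 37C, 5% CO2. Amplite was added, and after 30 min at room temperature luciferase activity was read as a marker of ATAD5 induction.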

[3] = qHTS assay for small molecule agonists of the p53 signaling pathway - cell viability (AID 651633; calls by dose curve;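 further: p53RE-bla HCT reporter cells with a stable beta-lactamase p53 reporter; series mostly up to about 83 µM; nearly all actives have a fitted effect of over 30% in size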)
In short: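 p53RE-bla cells, seeded at 4,000 per well and rested 5 h at 37 C/5% CO2, received compounds in DMSO for 16 h at 37 C. CellTiter-Glo was then added, and luminescence was read after 30 min at room temperature to gauge cytotoxicity.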

[4] = qHTS assay for small molecules that induce genotoxicity in human embryonic kidney cells expressing luciferase-tagged ATAD5 - cell viability (AID 651634; calls by dose curve; further: nearly all actives have a fitted effect of over 25% in size)
In short: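 HEK293T cells expressing luciferase-tagged ATAD5 were exposed to compound or DMSO for 15.5 hr at 37C, 5% CO2. Viability was then read as live-cell protease activity by CellTiter-Fluor fluorescence after 30 min at 37C.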

[5] = qHTS assay for small molecule disruptors of the mitochondrial membrane potential - cell viability (AID 720634; calls by dose curve;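 further: human HepG2 liver cancer cells; series mostly up to about 83 µM; nearly all actives have a fitted effect of over 20% in size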)
In short: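 HepG2 cells seeded overnight at 37 C, then exposed to compound or DMSO for 1 hr at 37 C, 5% CO2. m-MPI dye added, then CellTiter-Glo for 30 min at room temperature; viability read as ATP luminescence.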

[6] = qHTS assay for small molecule disruptors of the mitochondrial membrane potential (AID 720635)
In short: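 HepG2 cells (2,000/well) attached overnight at 37C, then took compound for 1 hr at 37C, 5% CO2. Mito-MPS dye was added for 30 min; fluorescence was read at 490/535 nm (monomers) and 540/590 nm (aggregates).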

[7] = qHTS assay to test for compound auto fluorescence at 590 nm (red) in HepG2 cells (AID 720674)
In short: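 Intrinsic compound fluorescence in the red window (Ex/Em 540/590 nm) is measured in attached HepG2 cells exposed for 1 hr, DMSO vehicle as baseline, benchmarked to Rose Bengal sodium.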

[8] = qHTS assay to test for compound auto fluorescence at 535 nm (green) in HepG2 cells (AID 720675)
[9] = qHTS assay to test for compound auto fluorescence at 460 nm (blue) in HEK293 cells (AID 720678)
In short: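 Cells were seeded and left to adhere for 4-5 hr at 37C. Compounds were then pin-transferred. After an overnight incubation at 37C under 5% CO2, intrinsic fluorescence at 405/460 nm was measured and referenced to triamterene.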

[10] = qHTS assay to test for compound auto fluorescence at 590 nm (red) in HEK293 cells (AID 720679)
In short: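 Each well held 2,000 HEK293 cells in medium containing 10% dialyzed FBS. Following 4-5 hr attachment at 37C, 23 nL test compound or DMSO was added; plates sat overnight, and red fluorescence (540/590nm) was recorded.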

[11] = qHTS assay to test for compound auto fluorescence at 535 nm (green) in HEK293 cells (AID 720680)
[12] = qHTS assay to test for compound auto fluorescence at 460 nm (blue) in HEK293 cell free culture (AID 720681)
In short: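 Test compounds were pinned into cell-free culture medium (DMEM with 10% FBS) and fluorescence was read directly at Ex/Em 405/460 nm. Signals were expressed as fluorescence equivalents of triamterene, with DMSO vehicle as control.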

[13] = qHTS assay to test for compound auto fluorescence at 535 nm (green) in HEK293 cell free culture (AID 720682)
In short: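 No cells present: wells hold DMEM supplemented with 10% FBS, into which compound or vehicle is pinned. Green emission is then recorded (485 nm excitation, 535 nm emission) and scaled to fluorescein.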

[14] = qHTS assay to test for compound auto fluorescence at 590 nm (red) in HEK293 cell free culture (AID 720683)
In short: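 Tox21 10K library compounds were pinned into cell-free DMEM with 10% FBS and fluorescence was read at excitation 540 nm. Activity is expressed as Rose Bengal sodium equivalency.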

[15] = qHTS assay to test for compound auto fluorescence at 590 nm (red) in HepG2 cell free culture (AID 720684)
In short: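 Red fluorescence (540 nm excitation, 590 nm emission) was measured after compound transfer into cell-free MEM supplemented with 10% FBS. Values are equivalencies against Rose Bengal sodium.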

[16] = qHTS assay to test for compound auto fluorescence at 460 nm (blue) in HepG2 cell free culture (AID 720685)
In short: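 Compound (23 nL) or DMSO pinned into cell-free MEM with 10% FBS; blue fluorescence read at 405/460 nm excitation/emission, expressed as auto-fluorescence equivalency to triamterene.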

[17] = qHTS assay to test for compound auto fluorescence at 535 nm (green) in HepG2 cell free culture (AID 720686)
[18] = qHTS assay to test for compound auto fluorescence at 460 nm (blue) in HepG2 cells (AID 720687)
In short: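 Cells (2,000/well in MEM with 10% FBS) attached overnight at 37 C, then were exposed to compound or DMSO for 1 hr at 37 C, 5% CO2. Fluorescence read at Ex/Em 405/460 nm, expressed as triamterene-equivalent signal.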

[19] = target: Glucocorticoid receptor (Homo sapiens) (UniProt P04150); assay: qHTS assay to identify small molecule agonists of the glucocorticoid receptor (GR) signaling pathway (AID 720691; active means well fitted activation curve with a large enough effect in the signal ratio in the repeat runs, not every such curve was filed as active; the % refers to the signal ratio)
Glucocorticoid receptor (Homo sapiens), sequence (P04150 whole entry, looked up): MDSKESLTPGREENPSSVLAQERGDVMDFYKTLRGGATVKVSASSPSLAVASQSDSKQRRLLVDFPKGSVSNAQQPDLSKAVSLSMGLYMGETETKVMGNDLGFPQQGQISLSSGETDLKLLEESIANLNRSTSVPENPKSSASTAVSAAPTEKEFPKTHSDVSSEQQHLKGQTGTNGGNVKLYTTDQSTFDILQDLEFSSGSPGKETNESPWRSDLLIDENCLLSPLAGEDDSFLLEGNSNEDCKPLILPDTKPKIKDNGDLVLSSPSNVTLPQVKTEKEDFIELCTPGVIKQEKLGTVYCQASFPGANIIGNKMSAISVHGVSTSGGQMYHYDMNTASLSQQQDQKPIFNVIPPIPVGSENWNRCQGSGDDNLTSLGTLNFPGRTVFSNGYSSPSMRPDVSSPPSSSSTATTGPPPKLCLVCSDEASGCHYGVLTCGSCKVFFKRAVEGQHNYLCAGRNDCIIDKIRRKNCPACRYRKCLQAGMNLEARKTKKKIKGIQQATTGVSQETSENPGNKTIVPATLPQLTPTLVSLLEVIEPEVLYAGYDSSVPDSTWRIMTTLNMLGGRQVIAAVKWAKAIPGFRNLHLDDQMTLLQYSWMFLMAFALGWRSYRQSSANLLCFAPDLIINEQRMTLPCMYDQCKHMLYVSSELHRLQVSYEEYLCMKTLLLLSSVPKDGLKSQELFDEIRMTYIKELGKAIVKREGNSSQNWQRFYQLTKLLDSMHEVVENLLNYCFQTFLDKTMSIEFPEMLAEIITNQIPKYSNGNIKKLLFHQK
In short: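 GR-bla HeLa cells (beta-lactamase reporter under glucocorticoid response element) were plated 4 h at 37 C/5% CO2, given compounds in DMSO, and incubated 18 h at 37 C. LiveBLAzer B/G FRET substrate was added for 2 h at room temperature, then fluorescence intensity read.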

[20] = target: Glucocorticoid receptor (Homo sapiens) (UniProt P04150); assay: qHTS assay to identify small molecule antagonists of the glucocorticoid receptor (GR) signaling pathway (AID 720692; active means well fitted inhibition curve with a large enough effect in the signal ratio in the repeat runs, not every such curve was filed as active; the % refers to the signal ratio)
In short: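 GR-bla HeLa cells (beta-lactamase reporter under glucocorticoid response element) were pre-plated 4 h at 37 C, treated with compounds plus 5 nM dexamethasone (final) for 18 h, then read by LiveBLAzer B/G FRET fluorescence after 2 h.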

[21] = qHTS assay to identify small molecule antagonists of the glucocorticoid receptor (GR) signaling pathway - cell viability counter screen (AID 720693); further: nearly all actives have a fitted effect of over 55% in size
[22] = qHTS assay for identifying genotoxic compounds that show differential cytotoxicity against isogenic chicken DT40 cell lines with known DNA damage response pathways - wild type cell line (AID 743012); further: nearly all actives have a fitted effect of over 60% in size
In short: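 Parental DNA repair-proficient DT40 cells, 300 per well, were pre-incubated ~0.5 h at 37 C/5% CO2, pin-dosed with compounds in DMSO, then incubated 40 h. Viability was read as CellTiter-Glo luminescence after 30 min at room temperature.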

[23] = qHTS assay for identifying genotoxic compounds that show differential cytotoxicity against isogenic chicken DT40 cell lines with known DNA damage response pathways - Rev3 mutant cell line (AID 743014); further: nearly all actives have a fitted effect of over 55% in size

Measured: Potency

O=C(O)/C=C\C(=O)O
inactive: [1] | [2] | [3] | [4] | [5] | [6] | [7] | [8] | [9] | [10] | [11] | [12] | [13] | [14] | [15] | [16] | [17] | [18] | [19] | [20] | [21] | [22] | [23]
